In PubChem BioAssay (NCI):
About 79,000 compounds went through this panel and 15% of them were active in at least one assay; those are over-represented in the sample as a whole. Calls of active or inactive are those of the source. Rule as the data show it: active = growth inhibition above about 70%; inactive = the rest.

How the values were obtained:
[1] = NCI Yeast Anticancer Drug Screen. Data for the rad50 strain (AID 155);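 also: 0% = growth of vehicle-only cultures of the same strain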; details: S. cerevisiae rad50 strain growth inhibition; at 50.0 µM; stronger effect = higher value
Procedure, shortened: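 Readout: growth inhibition relative to vehicle-treated cultures. Compound exposure was carried out in a genetically defined yeast strain deficient in DNA damage repair.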

[2] = NCI Yeast Anticancer Drug Screen. Data for the mec2-1 strain (AID 157); details: S. cerevisiae mec2-1 strain, at 50.0 µM, stronger effect = higher value
Procedure, shortened: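 Yeast mec2-1 mutant treated with compound. Readout: growth inhibition vs vehicle controls.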

[3] = NCI Yeast Anticancer Drug Screen. Data for the cln2 rad14 strain (AID 165);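 also: 0% = growth equal to vehicle treated cultures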; details: S. cerevisiae cln2 rad14 strain, at 50.0 µM, stronger effect = higher value
Procedure, shortened: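 cln2 rad14 yeast strain; compound exposure; growth inhibition read vs vehicle controls.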

[4] = NCI Yeast Anticancer Drug Screen. Data for the bub3 strain (AID 167); details: S. cerevisiae bub3 mutant strain, at 50.0 µM, stronger effect = higher value
Procedure, shortened: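 Readout: yeast growth inhibition, expressed relative to vehicle-only wells. The test organism is a mutant strain from a panel with lesions in DNA repair or checkpoint genes.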

[5] = NCI Yeast Anticancer Drug Screen. Data for the mlh1 rad18 strain (AID 175); details: S. cerevisiae mlh1 rad18 strain growth inhibition; at 50.0 µM; stronger effect = higher value
Procedure, shortened: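 Yeast w/ defined DNA-repair lesions; compound exposure; growth vs vehicle controls → % inhibition.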

[6] = NCI Yeast Anticancer Drug Screen. Data for the sgs1 mgt1 strain (AID 161);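 also: 0% = growth of cultures given vehicle only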; details: S. cerevisiae sgs1 mgt1 strain, at 50.0 µM, stronger effect = higher value
Procedure, shortened: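 Test agents were incubated with a DNA-repair-mutant yeast strain. Growth was then read and compared against vehicle-treated controls.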

Measured: growth inhibition

CC(=O)OCC1OC(n2c(C)c(C(C)=O)c(-c3ccc(Cl)cc3)c(C#N)c2=S)C(OC(C)=O)C(OC(C)=O)C1OC(C)=O (stereo unspecified)
inactive: [1] -37.9% | [2] -9.55% | [3] 12.2% | [4] 9.15% | [5] -2.65%

O=C(O)c1cccc(SS(=O)(=O)c2cccc(C(=O)O)c2)c1
inactive: [1] -18.4% | [2] -13.4% | [3] 9.45% | [4] 7.5% | [5] -7.45%

C/C(=C\c1ccccc1)C(O)C(=O)c1nc2ccc([N+](=O)[O-])cc2[nH]c1=O (stereo unspecified)
inactive: [1] -5.55% | [2] -33.1% | [3] 21.4% | [4] -26.4% | [5] 14.5%

C=CCN(CC=C)/N=N/c1nc[nH]c1C(N)=O
inactive: [1] 28.1% | [2] 8.55% | [3] 5.75% | [4] -5.55% | [5] 22.1%

CN(C(=O)/C=C/c1ccccc1)c1ccccc1
inactive: [1] 45.6% | [2] 13.4% | [3] 27.1% | [4] 43.3% | [5] 32.4%

O=c1oc2ccccc2c(=O)n1O
inactive: [1] 65.8% | [2] 10.3% | [3] 9.4% | [4] 30.1% | [5] 43.1%

CCOC(=O)CCC(NC(=O)c1ccc([N+](=O)[O-])cc1)C(=O)OCC (stereo unspecified)
inactive: [1] 29.6% | [2] -32.3% | [3] -86.5% | [4] 7.7% | [5] 26.1%

CCCCc1nc(C)oc1C(C)C
inactive: [1] -31.2% | [2] -15.8% | [3] -5.45% | [4] -23.9% | [5] -8.2%

Cc1ccc(N=Cc2cc(Br)ccc2O)cc1Cl
active: [1] 98.6% | [2] 99% | [3] 95% | [4] 98.7% | [5] 96.8%

O=C(Cl)CNS(=O)(=O)c1ccccc1
inactive: [1] 5.45% | [2] 5.1% | [4] 6.4% | [5] 1.45%

O=C(/C=C/C=C/c1ccc2c(c1)OCO2)N1CCCCC1
inactive: [1] -1.5% | [2] -26.4% | [3] -22.6% | [4] 5.45% | [5] -22.7%

COc1ccc(C2C(C#N)=C(S)N(C3OC(COC(C)=O)C(OC(C)=O)C(OC(C)=O)C3OC(C)=O)C(c3ccccc3)=C2C(C)=O)cc1 (stereo unspecified)
inactive: [1] 44% | [2] 38.4% | [3] -4.2% | [4] -38.9% | [5] 39%

CNc1ccc(O)cc1
inactive: [1] 3.6% | [2] 6.9% | [3] -24.4% | [4] -0.05% | [5] 15.4%

N#Cc1ccc(/C=C/C(=O)c2ccccc2)cc1
inactive: [1] 13.4% | [2] -20.1% | [3] 6.8% | [4] 13.9% | [5] 9.05%

O=c1cc(-c2cccs2)ss1
inactive: [1] 18.4% | [2] 5.25% | [3] -34.6% | [4] 13.8% | [5] 25%

COc1cc(=O)cc2n(-c3cc(OC)c(O)c(OC)c3)c3ccccc3nc1-2
inactive: [1] 23.6% | [2] 0.1% | [3] 6% | [4] -8.3% | [5] 23.5%

N#CC1=CN(Cc2ccccc2)C(c2ccccc2)C=C1 (stereo unspecified)
inactive: [1] 23.2% | [2] -2.15% | [3] 4.65% | [4] 35.9% | [5] 27%

NNc1nc2ccccc2c(=O)n1NC(=O)C(=O)Nc1cccc(C(F)(F)F)c1
inactive: [1] -0.35% | [2] 17.6% | [3] -38.6% | [5] 31.4%

Cc1c(Cl)c(C)c(Cc2c(C)c(Cl)c(C)c(Cl)c2O)c(O)c1Cl
inactive: [1] -4.7% | [2] -40.4% | [3] -11.7% | [4] -5.2% | [5] -5.9%

CC(NC(=O)CCl)c1ccccc1 (stereo unspecified)
inactive: [1] 23.7% | [2] -12.2% | [3] 14.4% | [4] 4.25% | [5] 36.4%

O=C1c2cccc3cccc(c23)C(=O)N1Cc1ccco1
inactive: [1] 41.4% | [2] 36.2% | [3] 44.5% | [4] 40.2% | [5] 24.7%

Cc1csc2nc(-c3ccco3)nn12
inactive: [1] -3.2% | [2] -23.9% | [3] 15.9% | [4] -13.3% | [5] 4.35%

COc1ccc(Cl)cc1C(O)CN1CCCCC1 (stereo unspecified)
inactive: [1] -8.35% | [2] -11.9% | [3] -37.5% | [4] 0.45% | [5] -6.3%

CCNCc1ccccc1
inactive: [1] -18.2% | [2] -0.25% | [3] -66.5% | [4] -10.9% | [5] -18.8%

CC(C)NC(=O)C1CC2C=CC1C2 (stereo unspecified)
inactive: [1] 7.7% | [2] 1.3% | [3] 3.25% | [5] 14.8%

CN=C(NC#N)NCc1ccccc1
inactive: [1] 7.05% | [2] 7.35% | [4] 20.8% | [5] 8.45%

CCCC(CCC)(C(=O)O)C(=O)O
inactive: [1] -10.3% | [2] -25.1% | [3] 27.5% | [4] -17.9% | [5] 11.5%

COC(=O)C1(Cc2ccc3c(c2)CCC3)Cc2ccccc2C1
inactive: [1] -9.5% | [2] -25.5% | [3] 5.2% | [4] 29.9% | [5] -9.2%

O=C(O)c1cccc(NC(=O)C(F)(F)F)c1
inactive: [1] -1.1% | [2] 1.6% | [3] -29.4% | [4] -6.05% | [5] -2.15%

CC1OC(c2ccccc2Cl)OC1C (stereo unspecified)
inactive: [1] 1% | [2] -2.75% | [3] -8.5% | [4] -3.05% | [5] -11.7%

COc1ccc2c(c1)C(=O)C(CO)C(C(=O)O)C2 (stereo unspecified)
inactive: [1] -13.1% | [2] -17.1% | [3] -24.6% | [4] -3.5% | [5] -24.8%

CCOC(=O)CN1CCC(C(=O)OCC)CC1
inactive: [1] 7.75% | [2] -27% | [3] 12.9% | [4] -3.05% | [5] 20.8%

COc1ccccc1NC(=O)NCCCCCCNC(=O)Nc1ccccc1OC
inactive: [1] -25.6% | [2] -2.55% | [3] -39.9% | [4] 0.85% | [5] 13.4%

CC1CC(=O)C(CC(=O)O)[C@H]1C(C(=O)C(=O)Nc1cc(Cl)ccc1Cl)[N+](=O)[O-] (stereo partly specified)
inactive: [1] 1.45% | [2] -11.3% | [3] 14.7% | [4] -13.3% | [5] -2%

CCCCCCCCCCCCCCCCCCNC(=O)NCc1ccncc1
inactive: [1] -13.3% | [2] 1.8% | [3] -4.3% | [4] -0.35% | [5] 9.3%

O=NN(CCCl)C(=O)NC1CCC(CC(=O)O)CC1 (stereo unspecified)
inactive: [1] 19.1% | [2] 6.1% | [3] -8.7% | [4] 2.9% | [5] -6.85%

CCCCOCCOCC(C)O (stereo unspecified)
inactive: [1] 14.9% | [2] 10.2% | [3] -24.4% | [4] -8.4% | [5] 2.05%

CC1(O)CC2C(CC1SC1CC3C(CC1(C)O)C3(C)C)C2(C)C (stereo unspecified)
inactive: [1] -48.3% | [2] -33.5% | [3] -26.4% | [4] -51.7% | [5] -33%

Nc1ccc(F)c([N+](=O)[O-])c1
inactive: [2] 0.65% | [6] -1.6% | [3] -23.6% | [4] -1.55% | [5] -1.2%
